Test results reported in PubChem BioAssay.
A number with no mark means an inactive call. Active and inactive are the calls of the source.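 The calls were made as follows, unless noted: active = mean inhibition over 43.08%, the solvent-only control mean plus 3 SD; inactive = the rest.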

What was measured:
[1] = target: Nuclear receptor coactivator 3 (Homo sapiens) (UniProt Q9Y6Q9); experiment: NCOA3 GAL4-fusion reporter inhibition – cell-based, luminescence, quadruplicate, confirmation (AID 588792); details: HEK293 GAL4-SRC3 luciferase reporter, at 3.6 µM, hits give high values;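 also: 0% = DMSO treated cells and 100% = gossypol at 36 µM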
[2] = system: transactivating tegument protein VP16 (Human herpesvirus 1), Gal4-VP16 luciferase reporter; experiment: repression of VP16-driven luciferase reporter – cell-based, luminescence, high throughput, counter-screen for SRC3 inhibitor project (AID 588794; in the data active = inhibition above about 30%); details: mammalian cells, at 3.6 µM, hits give high values
[3] = target: Nuclear receptor coactivator 1 (Homo sapiens) (UniProt Q15788); experiment: NCOA1 GAL4-fusion reporter inhibition – cell-based, luminescence, quadruplicate, confirmation (AID 588820;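 active = mean inhibition above 46.68%, the untreated control wells mean plus 3 SD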;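 also: 0% = DMSO wells and 100% = gossypol 36 µM treated wells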); details: HEK293 GAL4-SRC1 luciferase reporter, at 3.6 µM, hits give high values
[4] = repression of VP16-driven luciferase reporter – cell-based, luminescence, high throughput, counter-screen for SRC1 inhibitor project (AID 588824; in the data active = inhibition above about 25%); details: cell-based VP16 transactivation luciferase luminescence; at 3.6 µM; hits give high values
[5] = StAR promoter reporter inhibitors, counter-screen for LRH-1 inverse agonist project, cell-based, luminescence, high throughput (AID 651611; in the data active = inhibition above about 28%); details: StAR promoter luciferase reporter counterscreen, at 3.6 µM, hits give high values
[6] = target: Nuclear receptor subfamily 5 group A member 2 (Homo sapiens) (UniProt O00482); experiment: NR5A2 activity suppression in reporter cells – cell-based, luminescence, confirmation (AID 651613; in the data active = inhibition above about 42%;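 also: HEK293T cells co-transfected with LRH-1 and StAR promoter luciferase reporter; 0% = vehicle wells and 100% = parental cells lacking receptor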); details: cell-based LRH-1 luciferase reporter, inverse agonism; at 3.6 µM; hits give high values
[7] = target: Steroidogenic factor 1 (Homo sapiens) (UniProt Q13285); experiment: inverse agonism at SF1 nuclear receptor – cell-based, luminescence, high throughput, counter-screen for LRH-1 inverse agonist project (AID 651614; in the data active = inhibition above about 44%;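 also: cells cotransfected with StAR promoter reporter and SF1 expression vector; 0% = vehicle on cells with receptor and 100% = vehicle on cells lacking receptor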); details: cell-based SF1 luciferase reporter, at 3.6 µM, hits give high values
[8] = compounds suppressing VP16-driven luciferase signal – cell-based, luminescence, high throughput, counter-screen for LRH-1 inverse agonist project (AID 651615; in the data active = inhibition above about 33%); details: Gal4-VP16 luciferase reporter cells, at 3.6 µM, hits give high values

Chain of Nuclear receptor subfamily 5 group A member 2 (Homo sapiens) (O00482 whole entry, looked up): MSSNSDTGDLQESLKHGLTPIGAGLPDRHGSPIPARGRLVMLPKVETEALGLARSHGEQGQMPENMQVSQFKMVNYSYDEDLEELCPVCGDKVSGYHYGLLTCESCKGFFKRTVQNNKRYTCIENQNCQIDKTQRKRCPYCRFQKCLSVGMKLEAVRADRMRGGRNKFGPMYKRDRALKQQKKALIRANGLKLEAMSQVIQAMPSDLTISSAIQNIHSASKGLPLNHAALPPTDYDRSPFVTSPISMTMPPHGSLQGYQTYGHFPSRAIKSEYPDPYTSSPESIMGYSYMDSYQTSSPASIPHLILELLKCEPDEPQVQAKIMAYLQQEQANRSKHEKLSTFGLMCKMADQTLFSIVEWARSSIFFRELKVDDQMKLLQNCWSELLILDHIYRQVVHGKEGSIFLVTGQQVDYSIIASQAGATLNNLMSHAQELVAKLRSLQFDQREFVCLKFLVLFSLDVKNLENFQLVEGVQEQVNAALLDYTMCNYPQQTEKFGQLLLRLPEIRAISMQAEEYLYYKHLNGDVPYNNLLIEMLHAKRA
Chain of Nuclear receptor coactivator 3 (Homo sapiens) (Q9Y6Q9 whole entry, looked up, the tested form may be a part): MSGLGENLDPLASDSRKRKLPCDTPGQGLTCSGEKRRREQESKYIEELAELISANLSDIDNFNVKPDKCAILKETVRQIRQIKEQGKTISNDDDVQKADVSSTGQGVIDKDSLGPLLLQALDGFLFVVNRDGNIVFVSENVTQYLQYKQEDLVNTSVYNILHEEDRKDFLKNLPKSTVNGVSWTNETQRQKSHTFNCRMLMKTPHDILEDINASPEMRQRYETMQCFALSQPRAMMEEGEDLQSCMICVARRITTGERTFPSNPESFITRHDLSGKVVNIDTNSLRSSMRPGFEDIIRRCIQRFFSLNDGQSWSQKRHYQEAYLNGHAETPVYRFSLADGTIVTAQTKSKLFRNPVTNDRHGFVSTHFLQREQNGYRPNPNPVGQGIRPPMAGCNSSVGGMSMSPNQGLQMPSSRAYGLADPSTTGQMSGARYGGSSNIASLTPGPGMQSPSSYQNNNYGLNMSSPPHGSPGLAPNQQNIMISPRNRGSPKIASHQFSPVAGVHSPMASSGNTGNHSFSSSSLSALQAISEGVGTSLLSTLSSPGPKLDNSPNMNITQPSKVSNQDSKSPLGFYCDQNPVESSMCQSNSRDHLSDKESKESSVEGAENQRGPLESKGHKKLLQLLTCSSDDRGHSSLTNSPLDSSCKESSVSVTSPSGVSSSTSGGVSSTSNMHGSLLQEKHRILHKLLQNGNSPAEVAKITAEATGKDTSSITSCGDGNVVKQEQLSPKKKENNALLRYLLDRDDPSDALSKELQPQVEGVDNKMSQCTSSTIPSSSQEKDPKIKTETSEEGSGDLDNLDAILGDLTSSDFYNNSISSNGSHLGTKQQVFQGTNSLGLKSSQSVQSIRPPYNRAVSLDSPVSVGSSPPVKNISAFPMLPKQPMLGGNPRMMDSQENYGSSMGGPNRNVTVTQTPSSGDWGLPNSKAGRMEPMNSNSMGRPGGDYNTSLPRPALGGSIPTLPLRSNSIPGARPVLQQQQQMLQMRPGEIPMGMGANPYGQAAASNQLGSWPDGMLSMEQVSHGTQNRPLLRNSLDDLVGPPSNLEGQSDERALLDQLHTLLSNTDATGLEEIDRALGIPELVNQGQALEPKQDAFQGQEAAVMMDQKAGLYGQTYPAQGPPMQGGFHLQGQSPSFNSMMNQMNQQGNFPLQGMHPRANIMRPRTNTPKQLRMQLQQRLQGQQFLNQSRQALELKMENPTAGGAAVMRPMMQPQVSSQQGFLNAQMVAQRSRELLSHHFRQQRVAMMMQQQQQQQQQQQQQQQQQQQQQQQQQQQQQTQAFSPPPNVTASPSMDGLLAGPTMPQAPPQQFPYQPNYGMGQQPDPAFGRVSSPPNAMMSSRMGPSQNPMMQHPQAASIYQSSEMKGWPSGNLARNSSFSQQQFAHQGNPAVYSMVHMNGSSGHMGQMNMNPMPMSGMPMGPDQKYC
Chain of Nuclear receptor coactivator 1 (Homo sapiens) (Q15788 whole entry, looked up, the tested form may be a part): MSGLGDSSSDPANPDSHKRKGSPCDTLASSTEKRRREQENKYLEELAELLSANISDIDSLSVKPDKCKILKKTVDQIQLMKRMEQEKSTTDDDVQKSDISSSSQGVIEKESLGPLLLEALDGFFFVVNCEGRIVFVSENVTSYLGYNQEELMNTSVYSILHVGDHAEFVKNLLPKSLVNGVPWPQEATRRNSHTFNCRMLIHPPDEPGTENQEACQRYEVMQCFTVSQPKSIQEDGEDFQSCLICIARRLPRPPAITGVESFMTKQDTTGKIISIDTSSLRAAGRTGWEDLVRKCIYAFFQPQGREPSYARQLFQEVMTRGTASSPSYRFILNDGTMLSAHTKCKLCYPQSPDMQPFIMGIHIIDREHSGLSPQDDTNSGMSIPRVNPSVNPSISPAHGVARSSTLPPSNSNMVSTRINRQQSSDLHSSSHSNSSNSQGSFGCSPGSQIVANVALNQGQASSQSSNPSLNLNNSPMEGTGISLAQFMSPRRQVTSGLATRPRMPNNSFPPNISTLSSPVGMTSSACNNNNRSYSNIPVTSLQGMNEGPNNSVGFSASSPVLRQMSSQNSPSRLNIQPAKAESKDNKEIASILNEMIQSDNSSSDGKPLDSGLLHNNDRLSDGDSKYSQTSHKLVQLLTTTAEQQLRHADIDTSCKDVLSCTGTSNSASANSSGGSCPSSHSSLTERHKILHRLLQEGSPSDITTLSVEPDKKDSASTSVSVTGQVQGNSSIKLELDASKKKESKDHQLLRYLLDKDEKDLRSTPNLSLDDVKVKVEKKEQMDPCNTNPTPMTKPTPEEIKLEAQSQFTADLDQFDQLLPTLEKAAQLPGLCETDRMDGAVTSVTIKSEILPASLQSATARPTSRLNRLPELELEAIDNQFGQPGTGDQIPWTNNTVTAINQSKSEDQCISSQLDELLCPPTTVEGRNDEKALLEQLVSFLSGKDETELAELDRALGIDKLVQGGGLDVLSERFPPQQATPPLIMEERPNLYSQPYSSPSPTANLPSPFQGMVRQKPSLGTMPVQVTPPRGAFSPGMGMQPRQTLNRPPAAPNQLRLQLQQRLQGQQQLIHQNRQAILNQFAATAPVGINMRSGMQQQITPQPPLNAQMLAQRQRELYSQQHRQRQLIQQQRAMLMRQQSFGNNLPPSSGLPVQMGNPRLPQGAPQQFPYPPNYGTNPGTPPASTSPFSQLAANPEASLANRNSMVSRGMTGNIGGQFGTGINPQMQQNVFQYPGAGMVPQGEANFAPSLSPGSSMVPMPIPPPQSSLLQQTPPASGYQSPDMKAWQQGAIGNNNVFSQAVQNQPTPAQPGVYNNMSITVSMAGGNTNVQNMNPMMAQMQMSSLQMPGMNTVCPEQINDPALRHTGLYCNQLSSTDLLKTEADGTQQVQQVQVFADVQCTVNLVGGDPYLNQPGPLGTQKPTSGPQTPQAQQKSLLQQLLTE
Chain of Steroidogenic factor 1 (Homo sapiens) (Q13285 whole entry, looked up, the tested form may be a part): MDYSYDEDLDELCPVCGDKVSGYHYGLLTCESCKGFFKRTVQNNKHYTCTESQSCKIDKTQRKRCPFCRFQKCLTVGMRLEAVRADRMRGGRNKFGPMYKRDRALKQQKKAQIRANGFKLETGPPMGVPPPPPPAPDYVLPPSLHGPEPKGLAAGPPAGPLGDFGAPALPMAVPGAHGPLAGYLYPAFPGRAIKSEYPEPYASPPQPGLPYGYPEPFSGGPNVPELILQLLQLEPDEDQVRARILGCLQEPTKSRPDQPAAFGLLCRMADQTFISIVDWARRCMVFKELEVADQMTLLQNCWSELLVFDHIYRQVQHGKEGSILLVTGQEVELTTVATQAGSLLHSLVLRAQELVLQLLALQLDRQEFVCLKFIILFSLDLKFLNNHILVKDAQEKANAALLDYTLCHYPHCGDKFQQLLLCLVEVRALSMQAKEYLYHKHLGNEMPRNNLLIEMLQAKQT

Structure (SMILES) | inhibition [1] | inhibition [2] | inhibition [3] | inhibition [4] | inhibition [5] | inhibition [6] | inhibition [7] | inhibition [8]
Cc1[nH]nc2ccc(-c3cncc(OC[C@@H](N)Cc4c[nH]c5ccccc45)c3)cc12 | 98.5% (active) | 97.1% (active) | 93.5% (active) | 97.3% (active) | – | – | – | –
CCN1/C(=C/C=C/C2=[N+](CC)c3ccccc3C2(C)C)C(C)(C)c2ccccc21 | 97.1% (active) | 87.3% (active) | 51.5% (active) | 87.5% (active) | 86.7% (active) | 110% (active) | 96.1% (active) | 96.7% (active)
Cc1ccccc1-[n+]1c(-c2ccccc2)cc(-c2ccccc2)cc1-c1ccccc1 | 69.8% (active) | 86% (active) | 71.6% (active) | 84.6% (active) | 83.2% (active) | 109% (active) | 95.3% (active) | 94.7% (active)
Cc1ccc(C[n+]2c(-c3ccc(C)cc3)cc(-c3ccc(C)cc3)cc2-c2ccc(C)cc2)cc1 | 91.3% (active) | 87.9% (active) | 44.1% | 84.7% (active) | – | – | – | –
CN1CCN(c2ncnc3ccc(Br)cc23)CC1 | 42.3% | 37.6% (active) | 31.2% | 33.4% (active) | – | – | – | –
O=c1[nH]c2ccccc2n1C1CCN(C(c2ccccc2OC(F)(F)F)c2nnnn2Cc2ccccc2)CC1 (configuration not stated) | -2.46% | 2.54% | -29% | 0.5% | – | – | – | –
CCCc1nc2ccc(Br)cc2c(=O)n1-c1ccc([N+](=O)[O-])c(C(F)(F)F)c1 | -13% | 11.2% | 13.3% | 14.8% | – | – | – | –
C[C@]12CC[C@H](O)C[C@H]1CC[C@@H]1[C@@H]2C[C@@H](O)[C@]2(C)[C@@H](C3=CC(=O)OC3)CC[C@]12O | 88.8% (active) | 65.8% (active) | 13.8% | 65.4% (active) | 94.8% (active) | 107% (active) | 96% (active) | 77.7% (active)
COc1ccc(-[n+]2c(-c3ccccc3)cc(-c3ccc(C)cc3)cc2-c2ccccc2)cc1 | 85.5% (active) | 87.3% (active) | 71.9% (active) | 88.3% (active) | 82.7% (active) | 111% (active) | 96.9% (active) | 98.2% (active)
